# Source: article PMC5700166
# Where a chain is given by its changes, count along the chain named.
# Experiments:
# Assay in all cases: protein-binding microarray (PBM); PBM: ~300 nM protein, 6 mM HEPES pH 7.8, 80 mM KCl, 0.5 mM EDTA, 0.5 mM EGTA, 6% glycerol, 35 ng/ul poly-dIdC, 1% milk, 1 h, room temperature; Ap Aiptasia and Nv Nematostella (sea anemones) / Co Capsaspora / Aq Amphimedon (sponge) / Dm Drosophila / Hu human; RHD is the Rel homology domain; high values mean tight binding
# Settings in all cases: dsDNA, one strand shown
# GST-Ap-NF-kB RHD = biological target: T1, GST-Ap-NF-kB RHD (Exaiptasia pallida (Aiptasia), UniProt A0A913YAJ5 2-422)
# T1 sequence: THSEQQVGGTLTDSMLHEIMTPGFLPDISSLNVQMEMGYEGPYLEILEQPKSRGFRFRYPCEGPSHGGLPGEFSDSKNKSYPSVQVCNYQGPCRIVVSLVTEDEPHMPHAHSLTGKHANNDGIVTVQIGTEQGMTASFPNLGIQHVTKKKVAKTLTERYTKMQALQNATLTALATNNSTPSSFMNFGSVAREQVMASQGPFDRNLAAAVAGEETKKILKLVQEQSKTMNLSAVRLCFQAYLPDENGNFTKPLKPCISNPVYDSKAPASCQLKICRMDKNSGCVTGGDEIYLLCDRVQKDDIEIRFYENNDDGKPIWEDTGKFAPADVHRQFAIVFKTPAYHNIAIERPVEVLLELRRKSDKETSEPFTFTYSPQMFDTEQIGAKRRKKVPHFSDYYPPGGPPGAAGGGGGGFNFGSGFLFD
# [1] = biological target: T2, GST-Nv-NF-kB (Cys allele) (Nematostella vectensis, UniProt E5G601 2-411)
# T2 sequence: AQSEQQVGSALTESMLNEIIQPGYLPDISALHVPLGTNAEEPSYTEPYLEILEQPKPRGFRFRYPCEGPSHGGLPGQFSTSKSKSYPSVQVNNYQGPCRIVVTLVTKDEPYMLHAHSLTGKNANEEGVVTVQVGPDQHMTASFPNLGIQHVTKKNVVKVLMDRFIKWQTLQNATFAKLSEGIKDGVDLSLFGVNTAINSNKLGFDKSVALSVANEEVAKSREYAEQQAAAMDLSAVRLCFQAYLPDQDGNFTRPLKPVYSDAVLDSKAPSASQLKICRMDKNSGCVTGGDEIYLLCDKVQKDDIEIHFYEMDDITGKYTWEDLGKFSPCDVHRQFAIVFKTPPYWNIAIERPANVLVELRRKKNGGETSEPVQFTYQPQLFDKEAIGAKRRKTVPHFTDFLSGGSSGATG
# [2] = biological target: T3, GST-Nv-NF-kB (Ser allele) (Nematostella vectensis, UniProt A7UNT2 2-411)
# T3 sequence: T2 sequence with Q21R, C66S, S207N, E215Q, V217A, E225K, A268E, D399E
# GST-Co-NF-kB = biological target: T4, GST-Co-NF-kB (Capsaspora owczarzaki, UniProt F1ARL5 200-546)
# T4 sequence: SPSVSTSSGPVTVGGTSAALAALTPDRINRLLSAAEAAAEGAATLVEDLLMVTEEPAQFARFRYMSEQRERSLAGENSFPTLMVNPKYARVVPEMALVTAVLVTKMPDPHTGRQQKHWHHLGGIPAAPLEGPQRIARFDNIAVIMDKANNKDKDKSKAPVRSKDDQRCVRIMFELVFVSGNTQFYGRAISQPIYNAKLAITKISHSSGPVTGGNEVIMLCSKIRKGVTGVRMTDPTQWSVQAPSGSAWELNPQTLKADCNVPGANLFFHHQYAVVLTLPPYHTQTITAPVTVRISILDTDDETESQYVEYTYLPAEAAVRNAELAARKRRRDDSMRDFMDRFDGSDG
# GST-Dm-Relish = biological target: T5, GST-Dm-Relish (Drosophila melanogaster, UniProt Q94527 99-473)
# T5 sequence: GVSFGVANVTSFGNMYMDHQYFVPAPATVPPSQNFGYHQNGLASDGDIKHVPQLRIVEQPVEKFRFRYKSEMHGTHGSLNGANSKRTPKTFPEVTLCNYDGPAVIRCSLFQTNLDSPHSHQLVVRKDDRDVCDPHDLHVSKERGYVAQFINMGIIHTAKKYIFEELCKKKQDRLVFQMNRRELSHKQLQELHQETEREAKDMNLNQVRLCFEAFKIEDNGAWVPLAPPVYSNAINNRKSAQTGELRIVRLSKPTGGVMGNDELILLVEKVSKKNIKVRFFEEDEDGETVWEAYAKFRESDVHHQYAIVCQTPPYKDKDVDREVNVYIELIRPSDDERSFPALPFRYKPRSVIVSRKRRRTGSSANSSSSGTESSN
# GST-Aq-NF-kB = biological target: T6, GST-Aq-NF-kB (Amphimedon queenslandica, UniProt A9Y5G7 2-389)
# T6 sequence: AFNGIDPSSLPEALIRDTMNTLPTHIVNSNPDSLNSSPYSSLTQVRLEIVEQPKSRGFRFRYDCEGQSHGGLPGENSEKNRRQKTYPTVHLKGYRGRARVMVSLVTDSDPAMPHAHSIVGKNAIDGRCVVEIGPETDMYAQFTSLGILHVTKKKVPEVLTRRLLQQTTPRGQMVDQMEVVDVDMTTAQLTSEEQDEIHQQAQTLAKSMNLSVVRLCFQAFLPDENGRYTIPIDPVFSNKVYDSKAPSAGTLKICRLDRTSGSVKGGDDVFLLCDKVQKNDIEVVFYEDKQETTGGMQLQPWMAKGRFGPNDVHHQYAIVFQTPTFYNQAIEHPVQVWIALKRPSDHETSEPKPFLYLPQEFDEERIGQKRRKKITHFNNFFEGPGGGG
# GST-Hu-p50 = GST-Hu-p50 (Homo sapiens, UniProt P19838 7-356)
# GST-Hu-p50, sequence (P19838 7-356): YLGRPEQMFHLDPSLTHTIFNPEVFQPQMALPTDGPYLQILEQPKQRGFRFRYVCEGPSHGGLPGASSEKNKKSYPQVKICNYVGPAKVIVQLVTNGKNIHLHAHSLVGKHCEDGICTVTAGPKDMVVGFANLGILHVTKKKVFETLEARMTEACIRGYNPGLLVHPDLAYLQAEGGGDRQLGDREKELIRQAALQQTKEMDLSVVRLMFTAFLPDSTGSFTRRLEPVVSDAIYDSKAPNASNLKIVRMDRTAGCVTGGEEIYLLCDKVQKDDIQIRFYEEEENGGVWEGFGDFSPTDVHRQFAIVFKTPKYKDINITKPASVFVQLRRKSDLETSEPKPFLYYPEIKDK
Sequence,binding signal (GST-Ap-NF-kB RHD) [z-score],binding signal [1] [z-score],binding signal [2] [z-score],binding signal (GST-Co-NF-kB) [z-score],binding signal (GST-Dm-Relish) [z-score],binding signal (GST-Aq-NF-kB) [z-score],binding signal (GST-Hu-p50) [z-score]
CCGATTAACATCAAGACTTTCCCTGATGTTAATCGGGTCTTGATTCGCTTGACGCTGCTG,4.06,5.48,5.59,2.92,2.82,6.09,4.12
CCGATTAACATCAACGGATTCCCTGATGTTAATCGGGTCTTGATTCGCTTGACGCTGCTG,2.31,3.57,3.98,2.89,5.42,2.97,1.77
CCGATTAACATCAGGGGGTAAGATGATGTTAATCGGGTCTTGATTCGCTTGACGCTGCTG,3.96,3.13,3.97,5.47,1.62,3.34,3.07
CCGATTAACATCAAACTTTCCCCTGATGTTAATCGGGTCTTGATTCGCTTGACGCTGCTG,7.27,8.67,9.66,8.89,4.44,7.57,6.2
CCGATTAACATCAGAGGATTCCCTGATGTTAATCGGGTCTTGATTCGCTTGACGCTGCTG,3.72,4.52,4.31,2.44,7.61,4.43,2.84
CCGATTAACATCAAGATATTCCCTGATGTTAATCGGGTCTTGATTCGCTTGACGCTGCTG,4.46,4.57,5.05,3.05,2.34,4.02,2.44
CCGATTAACATCAGGGGGTCCACTGATGTTAATCGGGTCTTGATTCGCTTGACGCTGCTG,4.33,2.44,2.96,1.99,7.96,4.83,3.28
CCGATTAACATCACACTTTCCCCTGATGTTAATCGGGTCTTGATTCGCTTGACGCTGCTG,6.32,6.92,8.7,7.06,2.75,4.81,5.3
CCGATTAACATCATTAGGGGAAGTGATGTTAATCGGGTCTTGATTCGCTTGACGCTGCTG,4.61,5.4,7.61,3.41,2.36,4.57,5.39
CCGATTAACATCAGGGAAACCCCTGATGTTAATCGGGTCTTGATTCGCTTGACGCTGCTG,10.6,11.4,9.7,5.51,9.95,10,6.82
CCGATTAACATCAAATATCCCCTTGATGTTAATCGGGTCTTGATTCGCTTGACGCTGCTG,8.05,8.3,9.01,3.88,6.97,6.2,6.19
CCGATTAACATCAGGGGGTGGGATGATGTTAATCGGGTCTTGATTCGCTTGACGCTGCTG,2.8,2.48,3.52,3.22,3.58,3.34,3.07
CCGATTAACATCAGGATTTCCCCTGATGTTAATCGGGTCTTGATTCGCTTGACGCTGCTG,10,11.1,11.4,7.55,9.64,9.68,7.53
CCGATTAACATCAAGTTCCCCCCTGATGTTAATCGGGTCTTGATTCGCTTGACGCTGCTG,7.37,6.39,7.26,10.1,6.95,6.03,6.13
CCGATTAACATCAGGGGGACTACTGATGTTAATCGGGTCTTGATTCGCTTGACGCTGCTG,6.49,4.44,4.46,4.53,6.39,5.25,4.55
CCGATTAACATCACCCCCGCCCCTGATGTTAATCGGGTCTTGATTCGCTTGACGCTGCTG,4.47,3.37,3.72,6.71,4.74,4.27,3.7
CCGATTAACATCAAAAAACCACCTGATGTTAATCGGGTCTTGATTCGCTTGACGCTGCTG,4.79,5.1,7.1,1.37,8.7,5.41,6.81
CCGATTAACATCAATTTCCCCCGTGATGTTAATCGGGTCTTGATTCGCTTGACGCTGCTG,7.85,6.59,8.85,12.3,5.65,6.15,6.52
CCGATTAACATCAAGAATTTCCCTGATGTTAATCGGGTCTTGATTCGCTTGACGCTGCTG,5.92,7.47,7.49,5.07,3.52,7.53,5.23
CCGATTAACATCAAGAACTTCCCTGATGTTAATCGGGTCTTGATTCGCTTGACGCTGCTG,3.37,3.73,3.72,2.1,2.86,4.6,2.19
CCGATTAACATCAGGGGAAACACTGATGTTAATCGGGTCTTGATTCGCTTGACGCTGCTG,6.4,8.15,9.65,7.63,9.02,7,6.08
CCGATTAACATCAGGGGGCACCCTGATGTTAATCGGGTCTTGATTCGCTTGACGCTGCTG,5.39,3.36,2.57,2.17,3.84,5.62,3.84
CCGATTAACATCACTTTTTCCCCTGATGTTAATCGGGTCTTGATTCGCTTGACGCTGCTG,6.12,7.44,9.65,10.6,3.45,4.94,5.64
CCGATTAACATCACCCCACCCCCTGATGTTAATCGGGTCTTGATTCGCTTGACGCTGCTG,3.67,2.66,3.49,3.94,4.21,3.4,3.36
